The record followed here is PubChem BioAssay (NCI).

About 79,000 compounds went through this panel and 15% of them were active in at least one assay; those are over-represented in the sample as a whole. Values without a mark were called inactive. Active and inactive are the calls of the source. Rule as the data show it: active = growth inhibition above about 70%; inactive = the rest.

The experiment can be described thus: NCI Yeast Anticancer Drug Screen. Data for the wt2 strain (AID 169).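 Also: 0% = growth of vehicle-treated yeast cultures.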 Conditions: S. cerevisiae wt2 strain growth inhibition, stronger effect = higher value. The method, then:
Growth inhibition of yeast strains with defined genetic alterations is measured as a screen for potential anti-cancer activity. Selected strains with alterations in DNA damage repair or cell cycle control were exposed to compounds and growth inhibition was measured relative to vehicle treated controls. The strain used in this assay is wt2

As for `O=C(COC(=O)c1ccccc1)c1ccc(Br)cc1`, the growth inhibition (at 1.2 µM) is 16%; the growth inhibition (at 3.7 µM) is 63%; the growth inhibition (at 11.0 µM) was 96% (active); the growth inhibition (at 33.0 µM) is 100% (active); the growth inhibition (at 100.0 µM) is 99% (active).
Consider `OCc1ccccc1Cc1ccccc1`, for which the growth inhibition by setting is: (at 1.2 µM) 0%; (at 3.7 µM) 0%; (at 11.0 µM) 0%; (at 33.0 µM) -2%; (at 100.0 µM) -7%.
As to `Nc1nc(N)c2nc(CNc3ccc(C(=O)NC(CCC(=O)O)C(=O)O)cc3F)cnc2n1` (stereo not given), the growth inhibition is, setting by setting: (at 1.2 µM) -19%; (at 3.7 µM) -11%; (at 11.0 µM) -21%; (at 33.0 µM) 2%; (at 100.0 µM) 48%.
For the compound `CCn1c(O)c(C=Nc2ccccc2)s/c1=N/Nc1nc(-c2ccccc2)cs1`, the growth inhibition (at 1.2 µM) was -3%; the growth inhibition (at 3.7 µM) is -2%; the growth inhibition (at 11.0 µM) is -1%; the growth inhibition (at 33.0 µM) was 2%; the growth inhibition (at 100.0 µM) was 11%.
In the same order, the values of `O=C1CSC(c2cccc(Cl)c2)N1c1ccc(-c2ccc(-n3c(-c4ccccc4)nc4ccccc4c3=O)cc2)cc1` (stereo not given) are 0%, -2%, 0%, 15% and 39%.
As for `CCCC(=O)Oc1ccc(/C=N/NC(N)=S)nc1`, the growth inhibition (at 1.2 µM) was -13%; the growth inhibition (at 3.7 µM) was -5%; the growth inhibition (at 11.0 µM) is -6%; the growth inhibition (at 33.0 µM) was 6%; the growth inhibition (at 100.0 µM) was 10%.
Take `COc1cc(/C=N/Nc2nnc3c4ccccc4c4ncccc4c3n2)cc(OC)c1OC`: the growth inhibition (at 1.2 µM) was -5%; the growth inhibition (at 3.7 µM) was -1%; the growth inhibition (at 11.0 µM) was -2%; the growth inhibition (at 33.0 µM) is -3%; the growth inhibition (at 100.0 µM) was -4%.
In the case of `Cc1cccc2c1nc1ccc(Cl)cc1[n+]2C`, the growth inhibition by setting is: (at 1.2 µM) -2%; (at 3.7 µM) 2%; (at 11.0 µM) 92% (active); (at 33.0 µM) 97% (active); (at 100.0 µM) 95% (active).
